Among the data in PubChem BioAssay (NCI) are growth values, retold here.

Structures are written as SMILES. This is part of a sample that, as a whole, favours compounds with a hit. Of some 83,000 tested, about 20% had one in any assay.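 Single-concentration screen, 48 h exposure, 96-well plates. Endpoint: percent growth. Below 10 = active.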 A number with no mark means an inactive call. Calls of active or inactive are those of the source.

What all share (test): NCI-60 one-dose screen, 48 h (100 = growth as untreated, 0 = no growth, -100 = all killed)
Common to all, as to conditions: 10 µM unless noted

In test [1] the test system is SK-MEL-2 melanoma.
The subject of test [2] is EKVX NSCLC.
Test [3] has as its system SN12C renal.
Test [4] deals with UO-31 renal.
The test system of test [5] is TK-10 renal.
In test [6] the test system is ACHN renal.
Test [7] relates to A498 renal.
Test [8] relates to CCRF-CEM leukemia.
For test [9], the system named is MOLT-4 leukemia.
Test [10] relates to SR leukemia.
Test [11] has as its system RPMI-8226 leukemia.
Test [12] has as its system OVCAR-8 ovarian.
In test [13] the test system is OVCAR-5 ovarian.
The test system of test [14] is OVCAR-4 ovarian.
Test [15] relates to SK-OV-3 ovarian.
The subject of test [16] is OVCAR-3 ovarian.
Test [17] relates to HS 578T breast.
Test [18] concerns NCI/ADR-RES ovarian.
The subject of test [19] is IGROV1 ovarian.

On to `O=C1C(SCCO)=C(SCCO)C(=O)N1c1ccc(-c2ccccc2)cc1`, for which the growth in [1] was -73.5% (active); in test [2], 129%; in [3], 72.4%; in test [4], -96.5% (active); in [5], -57.8% (active); in [6], -99.5% (active). For the same compound, the growth is 105% in test [7]; -43.8% (active) in test [8]; -33.6% (active) in test [9]; -47.6% (active) in test [10]; -14% (active) in [11]; 3.35% (active) in test [12]. For the same compound, the growth in [13] was 102%; in [14] it was 10.3%; in test [15], 106%; in [16], -92% (active); in test [17] it was -50.7% (active); in [18], 104%.
Regarding `CC(C)Cn1cnc2c3ccccc3nc(NCn3nc(-c4cc(Cl)cc(Cl)c4Cl)oc3=S)c21`, the growth in test [1] was 90.8%; in test [2], 89.1%; in [3], 98.5%; in test [4], 64.8%; in [5], 108%; in [6], 97.6%. Besides, the growth in test [7] was 89.5%; in [8], 6.87% (active); in test [9] it was 20.4%; in test [10] it was 25.5%; in test [11], 74.8%; in test [12], 98.4%. For the same compound, the growth in test [13] was 88.3%; in test [14], 88.2%; in [15], 109%; in [19] it was 51%; in test [17], 116%; in test [18], 66.4%.
With `COc1cc(-c2nc3sc(C)cn3c2/C=C2\C(=O)Nc3ccccc32)c(Br)c(OC)c1OC`, the growth in [1] is 74.3%; in [2] it was 31.5%; in test [3], 90.9%; in [4] it was 24.8%; in test [5] it was 56.5%; in [6], 57%. Moreover, the growth is 22.6% in [7]; 34.7% in test [8]; 39.9% in test [9]; 3.87% (active) in [10]; 28.6% in [11]; 65% in test [12]. For the same compound, the growth in test [13] is 81.6%; in test [14], 54.4%; in test [15] it was 31.2%; in [19], -11.8% (active); in test [17], 15.7%; in test [18], 22.9%.
As to `COc1cccc(/C=N/C(=S)NC2(C)C3CCC(C3)C2(C)C)c1O` (stereo not given), the growth in test [1] is 82.1%; in [2] it was 102%; in test [3], 100%; in test [4], 53%; in test [5], 85.9%; in test [6] it was 69.9%. The growth is 73.2% in test [7]; 57.3% in [8]; 63.8% in [9]; 38.4% in test [10]; 73.5% in test [11]; 85.4% in test [12]. The growth is 102% in test [13]; 45.5% in [14]; 102% in [15]; 64.3% in test [19]; 73.2% in test [16]; 83.7% in [18].
In the case of `COC(=O)c1oc2c(C(C)=O)c(OCCCN(C)C)ccc2c1C`, the growth was 106% in test [1]; 187% in test [2]; 109% in test [3]; 75.3% in [4]; 90.8% in test [5]; 107% in test [6]. The growth in [7] is 125%; in [8], -13.6% (active); in [9], 85.8%; in test [10] it was 95%; in test [11], 97.2%; in test [12] it was 111%. The growth is 101% in [13]; 96.4% in [14]; 121% in [15]; 30.1% in test [19]; 97.3% in [17]; 87.4% in test [18].
On to `CCOC(=O)c1cnc2c(OC)ccc(OC)c2c1Cl`, for which the growth in [1] was 127%; in [2], 115%; in test [3], 110%; in test [4], 88.3%; in [5] it was 106%; in test [6] it was 100%. Moreover, the growth in test [7] is 91.8%; in test [8], 5.54% (active); in test [9], 113%; in [10] it was 115%; in test [11], 100%; in [12] it was 101%. Besides, the growth is 109% in test [13]; 113% in test [14]; 100% in test [15]; 117% in test [19]; 108% in [16]; 110% in [18].
For `C[C@H]1C=C(C[C@@H](O)CCCCCCCCCC[C@@H](O)[C@H]2CCC(=O)O2)C(=O)O1`, the growth is 80.2% in test [1]; 91% in test [2]; 117% in [3]; 82% in [4]; 100% in [5]; 96.8% in test [6]. For the same compound, the growth in test [7] is 163%; in [8], 78.5%; in test [9], 112%; in test [10], 114%; in [11], 79.9%; in [12] it was 96.7%. In addition, the growth in [13] was 91.7%; in [14] it was 97.6%; in test [15] it was 110%; in test [19], -23.5% (active); in test [17], 128%; in test [18] it was 99.6%.
`Nc1nc(Cl)cc(NCc2ccc(CNc3cc(Cl)nc(N)n3)cc2)n1`: the growth in test [1] was 74.1%; in [2], 70.4%; in [3], 106%; in [4] it was 84.3%; in test [5] it was 124%; in test [6], 92.7%. The growth in test [7] is 73.7%; in test [8], 107%; in test [9] it was 70.7%; in test [10] it was 139%; in [11], 103%; in test [12], 89.6%. The growth in test [13] was 82.5%; in test [14] it was 59.7%; in test [15], 92.5%; in test [19] it was -31% (active); in test [17], 100%; in test [18] it was 103%.
Consider `COc1cc(-c2nc3ccccc3s2)ccc1OCc1nc2n(n1)S(=O)(=O)c1ccccc1N2C`, for which the growth in test [1] is 85.9%; in [2], 53.6%; in test [3], 107%; in test [4], 72.8%; in [5], 87.8%; in test [6], 94.3%. In addition, the growth in test [7] was 89.9%; in [8] it was 4.89% (active); in [9] it was 89.1%; in test [10], 27.1%; in test [11], 61.2%; in test [12], 74.5%. For the same compound, the growth in test [13] was 99.1%; in test [14], 93.3%; in test [15], 84.6%; in [19] it was 25.6%; in test [17], 48.7%; in test [18] it was 93%.
`CC(=O)Nc1ccc([I+]c2ccc([N+](=O)[O-])cc2)cc1`: the growth in test [1] was 103%; in [2], 88.7%; in test [3] it was 88.3%; in test [4], 60.8%; in test [5], 87.4%; in test [6] it was 89.7%. Further, the growth in [7] is 104%; in test [8] it was 89.2%; in [9], 86.9%; in test [10] it was 87.7%; in test [11], 92.7%; in test [12], 95%. In addition, the growth in test [13] was 116%; in test [14], 90%; in test [15], 94.4%; in test [19] it was 80.8%; in test [16] it was 94.9%; in [18], 113%.
